An excerpt weighted towards active compounds, which were near 3.4% of everything screened.
MEKK2 WT-MEK5: raises or lowers MEK5 binding to wildtype human MEKK2 PB1 domain | bead flow cytometry, Alexa488-MEK5 binding to MEKK2 WT; actives lie on both sides | binding response (% of control), % at 10 µM | 1.1% of 290,000 active | AID 1531; in the data active = binding response below about 67% or above about 130%
TMEM16A inh: mouse TMEM16A channel inhibition, primary screen; Q8BHY3; HEK293 TMEM16A/YFP iodide influx fluorescence, ionomycin; normalized B-score (activity score, 25-100; higher = stronger inhibition) at 10 µM; 1.2% of 310,000 active;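 active = ratio plate-corrected score three or more library SD toward inhibition, starting fluorescence score within five deviations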;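 note: score derived from kinetic fluorescence span divided by baseline fluorescence per well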
ANO1 activ: activators or potentiators of mouse TMEM16A chloride channel | Q8BHY3 | HEK293 TMEM16A/YFP-H148Q/I152L, iodide quench fluorescence; stronger effect = lower value | B-score at 10 µM | 0.3% of 340,000 active;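 active = fluorescence-ratio B-score plate-corrected deviation score at least 3 library SD below zero, with starting fluorescence score within 5 deviations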;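 note: channel opened by trigger with iodide after compound preincubation; score built on the fluorescence ratio of max minus min over baseline; more negative score means more quench and so TMEM16A activation or potentiation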
MEKK2 mut-MEK5: signal of MEK5 binding to mutant human MEKK2 PB1 domain; bead flow cytometry, Alexa488-MEK5 binding to MEKK2 mutant; percent response, % at 10 µM; 0.35% of 290,000 active; AID 1530; in the data active = percent response above about 24%, passing the limit was not always enough
MEKK3 PB1 HTS: MEKK3-MEK5 PB1 interaction, increase or decrease; 1.4% of 290,000 active; binding response (% of control), % at 10 µM; bead-based flow cytometry, Alexa488-MEK5 binding to MEKK3; actives lie on both sides; 0 = blocked by unlabeled MEK5, 100 = vehicle; Q99759;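 active = binding response more than 3 SD above or below the average of its plate-row segment, actives on both sides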;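 note: Alexa488 bead fluorescence after subtracting the streptavidin-only scavenger bead signal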
Target sequence (Q99759 whole entry, looked up): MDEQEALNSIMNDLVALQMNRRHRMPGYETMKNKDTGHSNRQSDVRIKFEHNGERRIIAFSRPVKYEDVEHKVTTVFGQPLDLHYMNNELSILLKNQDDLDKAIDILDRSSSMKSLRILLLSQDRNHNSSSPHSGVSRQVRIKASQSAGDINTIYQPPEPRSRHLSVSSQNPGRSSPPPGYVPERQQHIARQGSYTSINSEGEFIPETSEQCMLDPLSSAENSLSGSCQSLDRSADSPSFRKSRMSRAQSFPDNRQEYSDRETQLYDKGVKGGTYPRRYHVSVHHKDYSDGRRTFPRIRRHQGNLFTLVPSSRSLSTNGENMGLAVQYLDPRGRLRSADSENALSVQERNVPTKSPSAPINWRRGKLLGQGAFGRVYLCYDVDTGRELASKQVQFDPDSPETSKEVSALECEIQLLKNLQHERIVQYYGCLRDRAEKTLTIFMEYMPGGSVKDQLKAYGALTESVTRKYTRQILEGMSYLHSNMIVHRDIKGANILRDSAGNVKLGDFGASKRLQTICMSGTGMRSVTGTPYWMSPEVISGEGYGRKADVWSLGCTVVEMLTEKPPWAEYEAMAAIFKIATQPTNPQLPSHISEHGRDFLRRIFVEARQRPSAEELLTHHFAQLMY
NTR1 agonist: NTR1 (human) agonism. P30989. NTR1-U2OS beta-arrestin-GFP spot imaging, agonist mode. activation, % at 20 µM. 0.17% of 330,000 active. AID 493036;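 active = activation at or above 40% of the spot to cytoplasm intensity ratio, with at least 20 cells analyzed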
MEKK2wt confirm: raises or lowers MEK5 binding to wildtype human MEKK2, retest. shares compounds with MEKK3 PB1 HTS. bead flow cytometry, Alexa488-MEK5 binding to MEKK2 WT; actives lie on both sides. binding response (% of control), % at 10 µM. 2.4% of 5,900 active; in the data active = binding response below about 16% or above about 210%; inactive = in between
MEKK2mut confirm: signal of MEK5 binding to mutant human MEKK2, retest; percent response, % at 10 µM; shares compounds with MEKK3 PB1 HTS; 2% of 5,900 active; AID 1893; bead flow cytometry, Alexa488-MEK5 binding to MEKK2 mutant; in the data active = percent response mostly above about 71%, no sharp cut-off; inactive = mostly below about 38%;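 note: higher means compound restores mutant binding toward wildtype level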
MEKK3-MEK5 inh: MEKK3-MEK5 PB1 inhibition, single concentration confirmation. shares compounds with MEKK3 PB1 HTS. bead flow cytometry, Alexa488-MEK5 binding to MEKK3; stronger effect = lower value. binding response (% of control), % at 10 µM. 1.8% of 5,900 active. AID 1894;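 active = binding response below 72% of control, or above a set upper limit, though filed actives all read lower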
A number is an active result; n = inactive; x = no result shown; [ ] = another dose, or the depositor's remark.

SMILES	MEKK2 WT-MEK5	TMEM16A inh	ANO1 activ	MEKK2 mut-MEK5	MEKK3 PB1 HTS	NTR1 agonist	MEKK2wt confirm	MEKK2mut confirm	MEKK3-MEK5 inh
CC1CCCCN1C(=O)CSc1nc2ccccc2[nH]1 (centres undefined)	n	n	n	n	143.0	n	n	n	n
Cc1ccc(C(=O)N2CCc3cc4c(cc3C2C)OCCCO4)cc1 (centres undefined)	n	n	n	n	n	n	x	x	x
COc1ccc(C(=O)C[n+]2cccc3cc(C)ccc32)cc1	x	n	n	241	n	n	n	n	n
COc1cc(N=Nc2ccccc2C(=O)O)ccc1O	n	n	n	n	n	n	x	x	x
CC(C)CC1COC(=O)N1 (centres undefined)	n	n	n	n	n	n	x	x	x
Cc1c(C(=O)NCc2cccnc2)sc2nc(-c3ccccc3)cn12	n	n	n	n	n	n	x	x	x
O=C(CSc1nnc(COc2ccccc2)n1Cc1ccco1)c1ccc(F)cc1	n	n	n	n	n	n	x	x	x
Cc1sc2nc(-c3cccnc3)nc(Cl)c2c1-c1ccccc1	n	n	n	n	n	n	x	x	x
COc1cc(C)ccc1OCCOCCOc1ccc([N+](=O)[O-])cc1	n	n	n	n	134.0	n	n	n	n
CC(=O)Nc1ccc(Nc2nc3ccccc3nc2NS(=O)(=O)c2ccc(Cl)c([N+](=O)[O-])c2)cc1	x	x	n	x	x	x	x	x	x
COc1ccc(OC)c(NC(=O)CC2SC(=Nc3ccc(F)cc3)N(CCC3=CCCCC3)C2=O)c1 (centres undefined)	n	n	n	n	139	n	n	n	n
CCOC(=O)c1ccc2c(c1)N(CC(=O)N1CCCC1)C(=O)C(C)(C)O2	n	n	n	n	n	n	x	x	x
O=C(/C(=N\Nc1ccccc1)Sc1nnnn1-c1ccccc1)c1ccccc1	n	n	n	n	138.0	n	n	n	n
Cc1ccc(S(=O)(=O)N2CCOCC2)cc1NC(=O)COC(=O)/C=C/c1ccc(F)cc1	x	x	n	x	x	n	x	x	x
OCC1(Cc2ccccc2)CCN(Cc2cnc(-c3cccc4ccccc34)nc2)CC1	n	n	n	n	n	n	x	x	x
CCOc1ccc(N(CC(=O)Nc2cccc(Cl)c2)S(=O)(=O)c2c(C)noc2C)cc1	155	n	n	n	n	n	n	n	n
Cc1oc(C(C)(C)C)cc1C(=O)NC1CCN(Cc2ccccc2)CC1	n	n	n	n	n	n	x	x	x
COc1cccc(Oc2cn[nH]c2-c2ccc(O)cc2O)c1	n	n	n	n	n	n	x	x	x
Cc1ccc(C(C(=O)NC2CCCC2)N(Cc2cccs2)C(=O)CNC(=O)c2cccs2)o1 (centres undefined)	n	n	n	n	n	n	x	x	x
CCOC(=O)/C(C#N)=C/c1cc2ccc(C)cc2nc1Cl	n	n	n	n	57[inhibitor]	n	n	n	n
COc1ccc(NC(=O)CC(C(=O)O)C(C)c2ccccc2)cc1 (centres undefined)	160	n	n	29	n	n	n	n	n
O=C(Nc1cccc(S(=O)(=O)N2CCOCC2)c1)[C@@H]1CCCN1S(=O)(=O)c1ccc(Cl)cc1	n	n	n	n	153	n	n	n	n
CC(C(=O)NC1CCCC1)N1CCN(Cc2ccccc2)CC1 (centres undefined)	n	n	n	n	140	n	n	n	n
C=CC(C)(O)CCC=C(C)C (centres undefined)	x	n	n	x	x	n	x	x	x
O=C1/C(=C/c2ccccc2)SC(=S)N1N1C(=O)C2CC2C1=O (centres undefined)	n	n	n	n	n	n	x	x	x
SMILES	MEKK2 WT-MEK5	TMEM16A inh	ANO1 activ	MEKK2 mut-MEK5	MEKK3 PB1 HTS	NTR1 agonist	MEKK2wt confirm	MEKK2mut confirm	MEKK3-MEK5 inh
O=C(NC(=S)NCc1cccnc1)c1ccccc1[N+](=O)[O-]	2.0[inhibitor]	n	n	n	2.0[inhibitor]	n	n	n	n
COc1ccc(CC(=O)Nc2ccc(S(=O)(=O)N(C)C3CCN(C)CC3)cc2)cc1	x	x	n	x	x	n	x	x	x
CC(C)(CS(=O)(=O)[O-])NC(=O)CC[N+](C)(C)CCO	n	n	n	n	65[inhibitor]	n	n	n	n
C=CCSc1nc2c(C(=O)OCC)nnn2c2ccccc12	n	n	n	n	n	x	x	x	x
Cc1cc(C)c(NC(=O)c2cc(C(=O)O)ccc2C(=O)O)c([N+](=O)[O-])c1	n	n	n	n	n	n	x	x	x
CN1CCC(=O)N(CCSc2ccc(Br)cc2)CC1	n	n	n	n	n	n	x	x	x
Fc1ccc(NC(=S)Nc2ccc3nccnc3c2)cc1	n	n	n	n	130.0	n	n	n	n
COc1ccc(NC(=O)N(Cc2cc3cc(C)ccc3[nH]c2=O)CC2CCCO2)cc1 (centres undefined)	n	n	n	n	130	n	-4.0[inhibitor]	n	n
O=C1C(=Cc2ccc(Br)o2)C(=O)c2ccccc21	n	n	n	n	138	x	n	n	n
CCc1cccc(NC(=O)C2CCCN2S(=O)(=O)c2ccc3c(c2)n(C)c(=O)c(=O)n3C)c1 (centres undefined)	n	n	n	n	71[inhibitor]	n	n	n	n
Cc1ccc(C(=O)Nc2ncc3c(Cl)cccc3n2)cc1	n	n	n	25	n	n	n	n	n
CCC[C@@H](CNC)NC[C@H](Cc1ccccc1)NCCCCc1ccccc1	154	n	n	n	n	n	n	n	n
O=C(NCc1ccco1)/C(=C/C=C/c1ccccc1)NC(=O)c1ccco1	n	n	n	n	n	n	x	x	x
CS/C(N)=N/N=C/c1cc(Br)cc(Br)c1O	n	n	n	n	129	n	n	n	n
O=c1oc2ccccc2c2c1nnn2CCO	n	n	n	n	n	n	x	x	x
CCN1CCN(Cc2ccc(NC(=O)c3ccc(C)c(NC(=O)c4csc(-c5ccncc5)n4)c3)cc2C(F)(F)F)CC1	141	n	n	n	n	n	n	n	n
Cc1c(Cl)cnc(NC(=O)CSc2nncs2)c1Cl	n	n	n	n	144	n	n	n	n
CN1CCCc2cc3c(C(F)(F)F)cc(=O)oc3nc21	x	n	n	x	x	n	x	x	x
COc1cccc(CN(C)CC(=O)NNC(=O)c2ccc(Cl)cc2)c1	n	n	n	n	n	n	x	x	x
COc1cc(C2C(C#N)=C(N)Oc3cc(O)ccc32)cc(OC)c1OC (centres undefined)	13[inhibitor]	n	n	n	10[inhibitor]	n	n	n	n
Cc1cc(NC(=O)c2ccccc2-c2ccccc2)ccc1Br	n	n	n	n	n	n	x	x	x
Cc1ccc(C(=O)NN2C(=O)C3C4c5ccccc5C(c5ccccc54)C3C2=O)cc1 (centres undefined)	n	n	n	n	129	n	n	n	n

Bioassay records deposited in PubChem BioAssay by several laboratories.
